D1 ag = human D1 receptor agonism. P21728. hit rate 1% among 360,000. activation, % at 2 µM. HEK293 T-REx D1 cells, calcium flux, agonist mode
Target sequence (P21728 whole entry, looked up): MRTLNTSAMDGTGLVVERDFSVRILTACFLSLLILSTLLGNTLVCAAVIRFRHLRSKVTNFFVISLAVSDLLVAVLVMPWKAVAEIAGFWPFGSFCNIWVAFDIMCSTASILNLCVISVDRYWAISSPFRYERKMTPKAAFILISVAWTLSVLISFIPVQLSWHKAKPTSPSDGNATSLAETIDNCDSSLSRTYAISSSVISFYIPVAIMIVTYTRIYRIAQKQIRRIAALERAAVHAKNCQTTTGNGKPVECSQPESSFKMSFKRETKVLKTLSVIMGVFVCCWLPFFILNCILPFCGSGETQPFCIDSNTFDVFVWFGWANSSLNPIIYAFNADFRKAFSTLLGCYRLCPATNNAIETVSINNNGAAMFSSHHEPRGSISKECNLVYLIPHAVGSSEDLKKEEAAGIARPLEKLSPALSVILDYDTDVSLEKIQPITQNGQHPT
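Agonism was scored from calcium flux recorded over 180 s (1 read/s) after pintool compound addition, following a 10-cycle baseline. Cells were inducible force-coupled HEK293 TREx D1, plated overnight at 30 C and loaded with no-wash calcium dye.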
TRHR ag = agonists of human TRH receptor. P34981. TRHR cells, calcium flux fluo-8, FDSS agonist mode. activation, % at 2 µM. hit rate 0.18% among 360,000. AID 493084
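Agonist-mode FDSS calcium read (Ex 480/Em 530, 1 s cycles) in 1536-well TRHR cells with fluo-8 dye, after 10-cycle baseline and 23 nL compound addition; TRH at EC20 (10 nM final) added afterwards for the enhancer phase.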
D1 PAM = enhances dopamine response at the human D1 receptor | hit rate 0.036% among 360,000 | AID 504651 | P21728 | HEK293 TREx D1 cells, calcium flux, dopamine EC20 potentiation | potentiation, % at 10 µM; in the data active = potentiation above about 30%
D1 antagonist = blocks dopamine activation of the human D1 receptor; HEK293 TREx D1 cells, calcium flux, dopamine EC80; hits give low values; AID 504652; hit rate 3.2% among 360,000; activity change, negative = inhibition, % at 10 µM; in the data active = activity change below about -30%
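Calcium flux readout: force-coupled, inducible Hek293 Trex D1 line, cells induced overnight at 30 C with tetracycline, dye-loaded 30–90 min at RT. Antagonism scored against EC80 dopamine challenge given 180 s after compound.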
TRHR enhancer = TRH receptor (human) allosteric enhancement | P34981 | TRHR cells, fluo-8 calcium fluorescence, EC20 TRH enhancement | enhancement, % at 2 µM | hit rate 0.66% among 360,000; in the data active = enhancement above about 30%
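Enhancer read-out: after compound pinning and an initial kinetic agonist-mode read, an EC20 of TRH (10 nM final) was injected and fluo-8 calcium signal (Ex 480/Em 530) followed at 1 s/cycle for 100 cycles in TRHR-expressing cells.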
Numbers stand for hits; 0 = inactive; - = no result given; ! = a repeat was not active. Hits are enriched below; roughly 4.6% of the tested compounds scored in any of these assays. Cut-off read from the data, not from the text of the source, unless noted: active = activation above about 30%; inactive = the rest.

SMILES	D1 ag	TRHR ag	D1 PAM	D1 antagonist	TRHR enhancer
O=C(NCCCN1CCN(c2ccc(F)cc2)CC1)c1ccc2nc(Cc3ccccc3)oc2c1	0	0	0	-38	0
CCCOc1ccc(C(=O)NNC(=S)NC(C)=O)cc1	0	0	0	-34	0
N#C/C(N=Nc1ccccc1O)=N\Nc1ccccc1O	36	0	0	-59	0
Cc1cc(C)c2nc(Cl)c(C3NC(=O)c4ccccc4N3)cc2c1 (configuration not stated)	0	0	0	0	0
CC(C)(C)c1ccc(-c2n[nH]c(=S)n2Cc2ccccc2)cc1	91.5	0	0	0	0
CC(=O)N1CCCc2cc(S(=O)(=O)NCc3ccccc3Cl)ccc21	0	0	0	0	0
CC1=C(c2ccc(Cl)cc2)S(=O)(=O)NC1=NCc1ccc(C)cc1	0	0	0	0	0
O=C(/C=C/c1ccc2c(c1)OCO2)N1CCCCC1	0	0	0	-30	0
Cc1cc(C)n(-c2nc(C)c(C)c(=O)n2CC(=O)Nc2ccc([N+](=O)[O-])cc2)n1	0	0	0	-	0
COCCNC(=O)c1cccc2c1-c1ccccc1C2=O	0	0	0	0	0
Nc1nonc1-n1nnc(C(=O)N/N=C/c2cccs2)c1-c1ccc2c(c1)OCO2	102	0	0	0	0
O=C(NNc1ccnc2cc(Cl)ccc12)C1CCCCC1	0	0	0	-32.1	0
CCN(CC)c1ccc(/C=N/Nc2nc3ccccc3[nH]2)cc1	0	0	0	-61.6	0
CC1CCN(CCOCCSc2ccc(Cl)cc2)CC1	0	0	0	-44	0
CN(C)c1ccc(C(CNS(=O)(=O)c2ccc(Cl)cc2)N2CCOCC2)cc1 (configuration not stated)	0	0	0	0	0
CN1C(=O)C(C)(C)c2cc(S(=O)(=O)N3CCN(c4ccccc4)CC3)ccc21	0	0	0	-40	0
Brc1ccsc1-c1csc(-c2ccncc2)n1	0	0	0	0	0
CN1CCN(C(=O)C2=C[C@@H](c3ccccc3)C[C@@H](OCCCCO)O2)CC1	0	0	0	0	0
Cc1ccc2[nH]c(=O)c(CN(C(=O)c3cccc(Cl)c3)C(C)(C)C)cc2c1	0	0	0	0	0
CCOC(=O)c1c(NC(=O)/C=C/c2ccc(OCC)cc2)sc2c1CCCC2	0	0	0	0	0
CN(C)CCN(Cc1ccccc1)c1ccccn1	0	0	0	-31!	0
Cc1ccccc1Nc1ncnc2c1cnn2C	0	0	0	0	0
CC(C)(C)NC(=O)NC(=O)CSc1ncccn1	0	0	0	-35	0
NS(=O)(=O)c1ccc(NC=C2C(=O)OC3(CCCCC3)OC2=O)cc1	0	0	0	0	33
COc1ccc(-c2noc(CCCC(=O)Nc3cccc(Cl)c3C)n2)cc1	0	0	0	0	0
SMILES	D1 ag	TRHR ag	D1 PAM	D1 antagonist	TRHR enhancer
O=C(CSc1nc2ccccc2n1Cc1ccc(F)c(Cl)c1)N1CCN(c2ccc(F)cc2)CC1	0	0	0	0	0
CN(C)c1ccc(P(=O)(OCc2ccccc2)C(O)c2ccccc2)cc1 (configuration not stated)	0	0	0	0	0
O=C(NNC(=S)NC(=O)c1cccnc1)c1ccc(Cl)cc1	0	0	0	0	0
Cc1ccc(Cn2nc(C)c(NC(=O)c3nn(C)cc3Cl)c2C)cc1	0	0	0	0	0
O=C(NCc1ccccc1)C1=C[C@H](c2coc3ccccc3c2=O)C[C@H](OCc2ccc(CO)cc2)O1	0	0	0	0	0
O=C(C1=C[C@H](c2ccccc2)C[C@H](OCCCCO)O1)N1CCOCC1	0	0	0	-40	0
CCCCCc1ccc(OCCCC[n+]2ccccc2)c(CCCCC)c1	96	0	0	0	0
CCCCNCC1CCCO1 (configuration not stated)	0	0	0	-90.5	0
N#Cc1ccc(S(=O)(=O)N2CCN(c3ncccn3)CC2)cc1	0	0	0	0	0
S=c1sc2ccccc2n1CCc1ccncc1	0	0	0	-39	0
Cc1oc(-c2ccc(Cl)cc2)nc1CN1CCC(C(=O)N2CCN(Cc3ccccc3)CC2)CC1	33	0	-	-68	0
Cn1nc(-c2ccccc2)cc1NC(=O)Nc1ccc(F)cc1	0	0	0	-43.6	0
Cc1ccc(Cl)cc1N(C)C(=O)c1cn(C2CCCCC2)c(=O)c2c1c1ccccc1n2C	0	0	0	0	0
Cn1cc(S(=O)(=O)N2CCc3ccccc32)cc1C(=O)Nc1ccc(Cl)cc1	0	0	0	-36.8	0
CCCCCCCCC1=NCCc2c1[nH]c1ccccc21	38	0	0	0	0
O=C(c1cccs1)c1cn(CCOc2ccccc2F)c2ccccc12	0	0	0	0	0
Nc1c2c(nc3ccccc13)N(C1CCCCC1)CC2	0	0	0	-37	0
O=C(NCc1ccccc1Cl)C1CCN(C(=O)N2CCOc3ccccc32)CC1	0	0	0	0	0
COc1ccc(OC)c(-c2csc(NC(=O)Cc3ccccc3OC)n2)c1	0	0	-	0	0
Cc1ccc(S(=O)(=O)NC(=O)COc2cc(C)ccc2C(C)C)cc1	0	0	0	-44	0
O=C(O)CCc1ccc(-c2ccc(Cl)cc2)n1-c1cccc(C(F)(F)F)c1	0	0	0	0	0
Cc1ccc(C)c2[nH]c(=O)c(CN(CCN3CCCC3)C(=O)Nc3ccc(F)cc3)cc12	0	0	0	-36.2	0
CCCCN(C)S(=O)(=O)c1ccc(C(=O)N(CCN(C)C)c2nc3ccc(C)cc3s2)cc1	0	0	0	-39	0
COC(=O)/C(=C\C=C\c1ccccc1)NC(=O)c1ccccc1	0	0	0	-30	0
O=C(Cn1c(SCc2ccccc2)nc2ccccc21)N1CCOCC1	0	0	0	0	0
Cc1cccc(CN2C(=O)/C(=C\c3ccc(C(=O)NCCCN4CCN(C)CC4)cc3)Oc3ccccc32)c1	0	0	0	0	0
NC(=O)COC(=O)CN1C(=O)C2CCCCC2C1=O (configuration not stated)	0	0	0	0	0
CCCN1CCC(=O)N([C@H](CSc2ccc(OC)cc2)CC(C)C)CC1	0	0	0	-34	0
COc1ccc2c(CNCc3cccs3)c(C(=O)O)n(Cc3cccc(F)c3)c2c1	0	0	0	0	0
CC(=O)c1cccc(Nc2nc(N3CCOCC3)nc(N3CCOCC3)n2)c1	0	0	0	0	0
